Growth data for 26 molecules are collected here from PubChem BioAssay (NCI).

Test systems include T-47D breast; BT-549 breast; MDA-MB-435 melanoma; SW-620 colon; MCF7 breast; HCT-116 colon; KM12 colon; HCC-2998 colon.
Test in all cases: NCI-60 one-dose screen, 48 h (100 = growth as untreated, 0 = no growth, -100 = all killed)
Holding throughout (settings): 10 µM unless noted

The panel holds about 83,000 compounds, 20% with a hit somewhere; the sample as a whole holds those more often.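 Each cell line was grown in a 96-well plate and treated with one concentration of compound for 48 hours. Values below 10 were considered active.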 Unmarked numbers belong to inactive results. Calls of active or inactive are those of the source.

With `N[C@H]1CCC[C@@H]1NCCCCN1C(=O)c2cccc3cc([N+](=O)[O-])cc(c23)C1=O`, the growth in the assay with T-47D breast was 57.5%; in the assay on BT-549 breast it was 68.3%; in the assay on MDA-MB-435 melanoma, 53.2%; in the assay on SW-620 colon, 26.7%; with MCF7 breast, 19.7%; with HCT-116 colon, 9.25% (active). For the same molecule, the growth with KM12 colon is 36.6%.

Take `O=C1/C(=C/c2ccc(O)c(O)c2)COc2ccc(-c3ccccc3)cc21`: the growth is 15.4% with T-47D breast; 31.7% in the assay with BT-549 breast; -6.77% (active) in the assay with MDA-MB-435 melanoma; -38.3% (active) with SW-620 colon; 16% in the assay with MCF7 breast; 12.7% in the assay on HCT-116 colon. Further, the growth in the assay on KM12 colon is 19.6%.

Consider `CCCCNC(=O)Oc1ccc(/C(=C(/C)Cc2ccc(OC)cc2)c2ccc(OCCN3CCCCCC3)cc2)cc1`, for which the growth in the assay with T-47D breast was 38.8%; in the assay with BT-549 breast, 93.2%; in the assay on MDA-MB-435 melanoma it was 90.5%; in the assay with SW-620 colon it was 85.9%; in the assay on MCF7 breast, 27.3%; in the assay with HCC-2998 colon, 83.8%. The growth in the assay with KM12 colon was 60.6%.

For the molecule `COc1ccc(N2CCC(=S)NC2=S)cc1`, the growth in the assay on T-47D breast is 102%; in the assay on BT-549 breast, 105%; with MDA-MB-435 melanoma, 96.3%; in the assay with SW-620 colon, 104%; in the assay with MCF7 breast, 94.6%; in the assay with HCC-2998 colon it was 104%. Further, the growth with KM12 colon is 101%.

As for `NC(=O)c1c(NC(=O)c2cccc(C(F)(F)F)c2)sc2c1CCC(=O)C2`, the growth is -3.77% (active) with T-47D breast; -28.2% (active) in the assay on BT-549 breast; -12.2% (active) in the assay on MDA-MB-435 melanoma; -12.4% (active) in the assay on SW-620 colon; 5.02% (active) with MCF7 breast; 16.1% with HCC-2998 colon.

For the molecule `O=[N+]([O-])c1cc(NS(=O)(=O)c2ccccc2)ccc1NS(=O)(=O)c1ccccc1`, the growth in the assay with T-47D breast is 104%; in the assay with BT-549 breast, 74.9%; with MDA-MB-435 melanoma it was 123%; with SW-620 colon it was 84.4%; in the assay with MCF7 breast it was 112%; in the assay with HCC-2998 colon, 99.3%. The growth in the assay on KM12 colon is 103%.

For the molecule `O=C1Nc2ccccc2C1(c1c[nH]c2ccccc12)c1c[nH]c2ccccc12`, the growth in the assay with T-47D breast was -21.2% (active); with BT-549 breast, -17.7% (active); with MDA-MB-435 melanoma, 85%; in the assay with SW-620 colon, 77%; in the assay on MCF7 breast, -1.78% (active); with HCC-2998 colon, 26.4%. Also, the growth in the assay on KM12 colon is 11.9%.

For the molecule `C=C(C)[C@@H]1CC[C@]2(COC(C)=O)CC[C@]3(C)[C@H](CC[C@@H]4[C@@]5(C)CCCN(C(C)=O)C(C)(C)[C@@H]5CC[C@]43C)[C@@H]12`, the growth is 10.9% in the assay on T-47D breast; 88.6% in the assay with BT-549 breast; 4.85% (active) in the assay with MDA-MB-435 melanoma; -53.9% (active) in the assay with SW-620 colon; 19.7% in the assay with MCF7 breast; -28.8% (active) in the assay with HCC-2998 colon. Besides, the growth in the assay on KM12 colon is 5.81% (active).

For `CCN1C(=O)N(CC)C2C1NN=c1s/c(=C\c3ccc[nH]3)c(=O)n12` (stereo not given), the growth was 31% in the assay on T-47D breast; 51.2% in the assay on BT-549 breast; -57% (active) with MDA-MB-435 melanoma; 16.9% with SW-620 colon; 17.6% in the assay with MCF7 breast; 17% with HCT-116 colon. In addition, the growth with KM12 colon was 8.23% (active).

Take `C=C(C)[C@@H]1CCC[C@]2(C(=O)O)CC[C@]3(C)[C@@H](CC[C@@H]4[C@@]5(C)C/C(=C/c6ccncc6)C(=O)C(C)(C)[C@@H]5CC[C@]43C)[C@@H]12`: the growth in the assay with T-47D breast is 47.5%; in the assay with BT-549 breast it was 46.5%; in the assay on MDA-MB-435 melanoma, 19.8%; in the assay on SW-620 colon, 17.5%; in the assay with MCF7 breast, 19.1%; with HCC-2998 colon, 23.8%. The growth with KM12 colon was 19.7%.

In the case of `C/C=C(\C)C(=O)N[C@H]1C(O)C[C@]2(C)C3CC[C@@]4(C)C(CC[C@@H]4C(C)N(C)C)C3CCC2C1O` (stereo not given in full), the growth in the assay on T-47D breast is 37.6%; in the assay with BT-549 breast, 88.9%; in the assay with MDA-MB-435 melanoma it was -22.2% (active); in the assay on SW-620 colon, 12.9%; with HCT-116 colon, 3.85% (active); in the assay on HCC-2998 colon, 59.7%. Besides, the growth in the assay with KM12 colon is 28.7%.

On to `CSc1nn2c(-c3ccc4ccccc4c3)ccnc2c1C#N`, for which the growth with T-47D breast was 18.8%; in the assay on BT-549 breast, 44%; with MDA-MB-435 melanoma, -63.6% (active); in the assay with SW-620 colon it was 9.09% (active); in the assay on HCT-116 colon, -38.1% (active); in the assay on HCC-2998 colon, 52.2%. For the same molecule, the growth in the assay on KM12 colon is 5.75% (active).

On to `C=C1C(=O)O[C@H]2[C@H]1CC/C(COC(=O)/C=C/C(=O)OC/C1=C/CC[C@@]3(C)O[C@H]3[C@H]3OC(=O)C(=C)[C@@H]3CC1)=C\CC[C@@]1(C)O[C@@H]21`, for which the growth in the assay with T-47D breast was 32.9%; with BT-549 breast, 93.9%; in the assay with MDA-MB-435 melanoma, 80.4%; in the assay on SW-620 colon it was 6.25% (active); with HCT-116 colon, 2.7% (active); in the assay on HCC-2998 colon it was 106%. In the assay with KM12 colon, the growth is 90%.

As to `O=C(CCSc1nnc2n(Cc3ccccc3)c(=O)c3c4c(sc3n12)CCCC4)N1CCN(c2ccccc2)CC1`, the growth is 101% in the assay with T-47D breast; 99.5% in the assay with BT-549 breast; 91.2% in the assay on MDA-MB-435 melanoma; 101% with SW-620 colon; 98.4% in the assay with MCF7 breast; 92.9% in the assay on KM12 colon.

As for `Cc1ncc(C(=O)Nc2ccc(CN3CCN(C)CC3)c(C(F)(F)F)c2)cc1C#Cc1cnc(N)c2ncccc12`, the growth with T-47D breast was 51.4%; in the assay on BT-549 breast, 42.4%; with MDA-MB-435 melanoma, -66.5% (active); in the assay with SW-620 colon, 16.6%; with HCT-116 colon, -75.5% (active); with HCC-2998 colon, 52.1%. Besides, the growth in the assay on KM12 colon is 7.51% (active).

As for `Cc1ccccc1Nc1cc(O)c2c(=O)cc(-c3ccccc3)oc2c1`, the growth in the assay on T-47D breast is 36.5%; with BT-549 breast it was 47.1%; in the assay on MDA-MB-435 melanoma, 1.9% (active); in the assay on SW-620 colon it was 21%; with HCT-116 colon, 15.2%; in the assay on HCC-2998 colon it was 76.7%. In addition, the growth with KM12 colon is 36.4%.

Turning to `CC(=O)Oc1ccc(OC(C)=O)c2ccccc12`, the growth is -49.6% (active) with T-47D breast; 96.8% in the assay with BT-549 breast; 95.8% with MDA-MB-435 melanoma; 109% with SW-620 colon; 51.6% with HCT-116 colon; 103% with HCC-2998 colon. The growth with KM12 colon was 100%.

Consider `CS(=O)(=O)Nc1cc(-c2ccc3ncc(C#N)c(Nc4ccc(F)c(Cl)c4)c3c2)cnc1Cl`, for which the growth was -13.3% (active) in the assay on T-47D breast; -14.5% (active) with BT-549 breast; 2.34% (active) in the assay on MDA-MB-435 melanoma; 5.69% (active) in the assay on SW-620 colon; 4% (active) with HCT-116 colon; 6.92% (active) in the assay with HCC-2998 colon. Also, the growth with KM12 colon is 8.82% (active).

Consider `Oc1c(CN2CCCC2)cc(CSCc2ccccc2)c2cccnc12`, for which the growth was -3.02% (active) in the assay with T-47D breast; 28.5% in the assay with BT-549 breast; 21.2% in the assay with MDA-MB-435 melanoma; 13.6% with SW-620 colon; 7.5% (active) in the assay with HCT-116 colon; 34.8% with HCC-2998 colon. Besides, the growth in the assay on KM12 colon is 20.1%.

Regarding `CCOC(=O)/C=C1\S/C(=N\Nc2cc(=O)[nH]c3ccccc23)N(c2ccccc2)C1=O`, the growth with T-47D breast was 94.6%; in the assay on BT-549 breast it was 98.4%; in the assay on MDA-MB-435 melanoma, 106%; with SW-620 colon, 101%; in the assay on HCT-116 colon it was 98.5%; in the assay with HCC-2998 colon it was 110%. For the same molecule, the growth with KM12 colon is 101%.

Consider `Cc1cc(Nc2ccc(C(=O)N3CCCC3)cc2)nc(NCCCNc2ccnc3cc(Cl)ccc23)n1`, for which the growth was 77.8% in the assay on T-47D breast; 84.6% in the assay on BT-549 breast; 79.6% in the assay with MDA-MB-435 melanoma; 95.9% with SW-620 colon; 54.5% in the assay with HCT-116 colon; 80.9% in the assay with HCC-2998 colon. For the same molecule, the growth with KM12 colon was 87.4%.

As for `C#Cc1cccc(Nc2nc(C)nc3cc(NC(=O)CCl)ccc23)c1`, the growth was -55.3% (active) in the assay with T-47D breast; -71.2% (active) in the assay with BT-549 breast; -51.1% (active) with MDA-MB-435 melanoma; -63.6% (active) with SW-620 colon; -65.2% (active) in the assay on HCT-116 colon; -88.1% (active) in the assay with HCC-2998 colon. In addition, in the assay with KM12 colon, the growth was -73.7% (active).

For `COc1ccc(/C=C/c2c(C(=O)/C=C/c3ccccc3)c(C)nc3ccccc23)cc1`, the growth was 12.9% in the assay on T-47D breast; 31.4% in the assay with BT-549 breast; -33% (active) with MDA-MB-435 melanoma; 2% (active) in the assay with SW-620 colon; -70.1% (active) in the assay with HCT-116 colon; 12.3% in the assay on HCC-2998 colon. For the same molecule, the growth in the assay with KM12 colon was 3.01% (active).

As for `C=CCOC(=O)C1=C(C)N(CC)C(=O)NC1c1c(Cl)n(C)c2ccccc12` (stereo not given), the growth is 91% in the assay with T-47D breast; 102% in the assay with BT-549 breast; 98.1% with MDA-MB-435 melanoma; 101% in the assay on SW-620 colon; 90% in the assay with HCT-116 colon; 91.2% in the assay on HCC-2998 colon. In addition, in the assay on KM12 colon, the growth is 85.7%.

On to `C=C(CNCCc1ccc(O)cc1)[C@@H]1CC[C@]2(CO)CC[C@]3(C)[C@H](CC[C@@H]4[C@@]5(C)CCC(=O)C(C)(C)[C@@H]5CC[C@]43C)[C@@H]12`, for which the growth was 42.2% in the assay on T-47D breast; 79.5% in the assay on BT-549 breast; 2.13% (active) with MDA-MB-435 melanoma; -49.8% (active) with SW-620 colon; -86.1% (active) in the assay with HCT-116 colon; 17.3% in the assay with HCC-2998 colon. The growth in the assay with KM12 colon was 1.19% (active).

Regarding `O=C1Nc2ccccc2/C1=C/c1cccn1C(=O)c1ccc(Cl)s1`, the growth with T-47D breast is -31.3% (active); with BT-549 breast, 65%; with MDA-MB-435 melanoma it was 89.8%; in the assay with SW-620 colon it was 56.4%; in the assay on HCT-116 colon it was 34.6%; in the assay on HCC-2998 colon, 54.4%. In the assay with KM12 colon, the growth was 4.36% (active).
